The values that follow come from PubChem BioAssay AID624137 (Broad Institute, 2012).

Each structure is given as a SMILES string. In all, about 31,000 compounds went through this assay and about 360 (1.2%) were called active. No rule for the calls is given here. The entries come from a sample that favours actives as a whole.

Chain of DNA-binding protein inhibitor ID-4 (Homo sapiens) (P47928 whole entry, looked up): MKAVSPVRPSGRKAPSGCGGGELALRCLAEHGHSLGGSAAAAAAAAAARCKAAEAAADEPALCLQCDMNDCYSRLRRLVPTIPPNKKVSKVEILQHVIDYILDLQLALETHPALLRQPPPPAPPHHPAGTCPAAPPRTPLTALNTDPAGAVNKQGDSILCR

This experiment has as its target DNA-binding protein inhibitor ID-4 (Homo sapiens) (UniProt P47928). The experiment in a line: PubChem AID 624137.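 Also: a binder raises fluorescence above local background on the spot.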 Conditions: small molecule microarray, Flag-ID4 binding, fluorescence F/B.
Take `C[C@H](CO)N1C[C@H](C)[C@@H](CN(C)Cc2ccccn2)Oc2ncc(C3=CCCC3)cc2C1=O`: the molecule was called inactive. In the case of `COc1cccc(-c2ccc3c(c2)O[C@H](CN(C)Cc2ccncc2)[C@H](C)CN([C@H](C)CO)S3(=O)=O)c1`, the call was inactive. `C[C@@H]1CN([C@@H](C)CO)S(=O)(=O)c2ccc(-c3ccc(C(=O)N(C)C)cc3)cc2O[C@@H]1CN(C)Cc1ccccc1C(=O)O`: the result was inactive.

As for `COCC#Cc1cnc2c(c1)C(=O)N([C@H](C)CO)C[C@@H](C)[C@@H](CN(C)Cc1ccccc1F)O2`, the call was inactive. The value for `C[C@H]1CN([C@@H](C)CO)C(=O)c2cc(Br)cnc2O[C@H]1CN(C)CC1CCCC1` was “inactive”. For the molecule `O=C(C[C@@H]1CC[C@@H](NC(=O)C2CC2)[C@@H](CO)O1)NCc1ccccc1Cl`, the molecule was classed as inactive.

Consider `CCCN(C)C[C@@H]1OCc2cnnn2CCCC(=O)N([C@H](C)CO)C[C@@H]1C`, for which the molecule was called inactive. Under `O=C(NCC[C@H]1CC[C@@H](NC(=O)C2CCCCC2)[C@@H](CO)O1)c1ccc(F)cc1` stands “inactive”; under `CN(C)C(=O)C[C@H]1C[C@@H]2c3cc(NC(=O)CC4CC4)ccc3O[C@@H]2[C@@H](CO)O1`, “inactive”. The value for `C[C@H]1CN([C@@H](C)CO)C(=O)c2cc(C3=CCCC3)cnc2O[C@@H]1CN(C)Cc1cccnc1` was “inactive”. The value for `C[C@@H]1CN([C@@H](C)CO)C(=O)c2cc(C3=CCCC3)cnc2O[C@H]1CN(C)Cc1ccccc1F` was “inactive”. For the molecule `C[C@H]1CN([C@@H](C)CO)C(=O)c2cc(C#Cc3ccccc3F)cnc2O[C@H]1CN(C)C`, the molecule was classed as inactive.

In the case of `CCC1=NN(C(=O)C(C)C)C(O)(c2ccc(Br)cc2)C1` (stereo not drawn), the molecule was classed as inactive.

Consider `COc1ccccc1-c1cnc2c(c1)C(=O)N([C@@H](C)CO)C[C@H](C)[C@H](CN(C)C(=O)c1ccncc1)O2`, for which the result was inactive. With `Cn1cnc(S(=O)(=O)N[C@H]2C=C[C@H](CC(=O)NCC3CCCCC3)O[C@@H]2CO)c1`, the molecule was classed as inactive. Consider `Cc1ccc(S(=O)(=O)CCN2CCC(C(F)(F)F)CC2)cc1`, for which the result was inactive. The value for `CC(C)NC(=O)N(C)C[C@H]1Oc2ncc(C#CC3CC3)cc2C(=O)N([C@H](C)CO)C[C@@H]1C` was “inactive”. The value for `CCC(=O)N(C)C[C@H]1Oc2cc(/C=C/c3ccccc3)ccc2S(=O)(=O)N([C@H](C)CO)C[C@H]1C` was “inactive”; that for `C[C@@H]1CN([C@@H](C)CO)C(=O)c2cc(/C=C/c3ccccc3)cnc2O[C@@H]1CN(C)C(=O)CN(C)C` was “inactive”.

With `COc1ccccc1-c1ccc2c(c1)O[C@H](CN(C)C(=O)c1cccnc1)[C@@H](C)CN([C@H](C)CO)S2(=O)=O`, the molecule was called inactive. Under `COc1ccc(CNC(=O)C[C@@H]2C=C[C@@H](NC(=O)c3ccc4c(c3)OCO4)[C@@H](CO)O2)cc1` stands “inactive”; under `O=C(C[C@@H]1C=C[C@H](NC(=O)CN2CCOCC2)[C@@H](CO)O1)NCc1cccc(F)c1`, “inactive”; under `CN(C)c1ccc2c(c1)[C@H]1C[C@H](CC(=O)NCc3ccc(Cl)cc3)O[C@H](CO)[C@H]1O2`, “inactive”. The value for `CCCNC(=O)C[C@@H]1C[C@@H]2c3cc(N(C)C)ccc3O[C@@H]2[C@H](CO)O1` was “inactive”. Under `COc1cccc(S(=O)(=O)N[C@H]2C=C[C@H](CC(=O)NC3Cc4ccccc4C3)O[C@@H]2CO)c1` stands “inactive”; under `CC(=O)N(C)C[C@@H]1Oc2cc(-c3ccncc3)ccc2S(=O)(=O)N([C@@H](C)CO)C[C@H]1C`, “inactive”. In the case of `C[C@@H]1CN([C@@H](C)CO)C(=O)c2cc(C#CCN(C)C)cnc2O[C@@H]1CN(C)Cc1ccccn1`, the molecule was classed as inactive. Under `CN1CCN(CC(=O)Nc2sc3c(c2C#N)CCC(C(C)(C)C)C3)CC1` (stereo not drawn) stands “inactive”; under `CC(C)C#Cc1cnc2c(c1)C(=O)N([C@H](C)CO)C[C@@H](C)[C@H](CN(C)Cc1ccccc1)O2`, “inactive”; under `CCC(=O)N[C@H]1C=C[C@@H](CC(=O)NCC2CCCCC2)O[C@H]1CO`, “inactive”. `COc1cc(NC(=O)COc2ccccc2Br)c(OC)cc1Cl`: the call was inactive. Under `N#Cc1c(NC(=O)C2CC(Cl)=CCC2C(=O)O)sc2c1CCC2` (stereo not drawn) stands “active”. The value for `C[C@H](CO)N1C[C@H](C)[C@H](CN(C)C)Oc2cc(C#CC3CC3)ccc2S1(=O)=O` was “inactive”; that for `CC(=O)N(C)C[C@@H]1Oc2ncc(C#CCc3ccccc3)cc2C(=O)N([C@H](C)CO)C[C@H]1C` was “inactive”; that for `C[C@H]1CN([C@@H](C)CO)S(=O)(=O)c2ccc(-c3ccccc3F)cc2O[C@H]1CN(C)C(=O)C1CC1` was “inactive”. `CN(C)C(=O)C[C@H]1C=C[C@@H](NC(=O)C2CCC2)[C@@H](CO)O1`: the call was inactive. As to `COC(=O)C[C@@H]1C[C@H]2c3cc(NC(=O)NC4CCCC4)ccc3O[C@H]2[C@H](CO)O1`, the outcome was inactive. For the molecule `CCCN(C)C[C@@H]1Oc2cc(C#CC3CCCCC3)ccc2S(=O)(=O)N([C@@H](C)CO)C[C@@H]1C`, the molecule was called inactive. As for `COC(=O)Cc1csc(Nc2c(C)n(C)n(-c3ccccc3)c2=O)n1`, the molecule was classed as inactive. Under `C[C@@H]1CN([C@H](C)CO)C(=O)c2cc(C#CC3CC3)cnc2O[C@H]1CN(C)C(=O)CC1CC1` stands “inactive”; under `Cc1ccccc1NS(=O)(=O)c1cccc(C(=O)Nc2ccccc2[N+](=O)[O-])c1`, “inactive”; under `CNC[C@H]1Oc2cc(C#CC3CCCC3)ccc2S(=O)(=O)N([C@H](C)CO)C[C@@H]1C`, “inactive”. Under `O=C(C[C@H]1CC[C@@H](NC(=O)c2ccncc2)[C@@H](CO)O1)NCC1CC1` stands “inactive”. The value for `O=C(Cc1ccccc1)N[C@H]1C=C[C@H](CC(=O)N2CCCCC2)O[C@@H]1CO` was “inactive”. Regarding `CN(C)C(=O)C[C@H]1CC[C@@H](NC(=O)Nc2cccc(F)c2)[C@H](CO)O1`, the call was inactive. Under `O=C(C[C@@H]1C=C[C@@H](NC(=O)Nc2cccc(F)c2)[C@H](CO)O1)NCC1CCCCC1` stands “inactive”. `O=C(C[C@H]1C=C[C@@H](NC(=O)CC2CC2)[C@H](CO)O1)NCc1ccc(-c2ccccc2)cc1`: the molecule was classed as inactive. Under `COc1cccc(S(=O)(=O)N[C@H]2C=C[C@H](CC(=O)NC3Cc4ccccc4C3)O[C@H]2CO)c1` stands “inactive”; under `C[C@@H]1CN([C@H](C)CO)S(=O)(=O)c2ccc(-c3cccc(C#N)c3)cc2O[C@@H]1CN(C)C(=O)Nc1ccccc1F`, “active”; under `C[C@H](CO)N1C[C@H](C)[C@H](CN(C)C(=O)C2CCCCC2)Oc2ncc(C#CC3CC3)cc2C1=O`, “inactive”. In the case of `O=C(OCCN1CCCCC1)c1cccc(COc2ccc3ccccc3c2)c1`, the outcome was inactive. The value for `C[C@H](CO)N1C[C@H](C)[C@H](CN(C)C)Oc2cc(C#Cc3ccccc3F)ccc2S1(=O)=O` was “inactive”; that for `COCC(=O)N[C@H]1C=C[C@H](CC(=O)N2CCCCC2)O[C@H]1CO` was “inactive”; that for `C[C@@H]1CN([C@H](C)CO)S(=O)(=O)c2ccc(C#CCN(C)C)cc2O[C@@H]1CN(C)C` was “inactive”. Under `C[C@@H]1CN([C@H](C)CO)C(=O)c2cc(-c3ccncc3)cnc2O[C@H]1CN(C)C` stands “inactive”; under `C[C@H](CO)N1C[C@H](C)[C@H](CN(C)Cc2ccccc2)Oc2ncc(-c3ccccc3)cc2C1=O`, “inactive”; under `C/C=C/c1cnc2c(c1)C(=O)N([C@@H](C)CO)C[C@@H](C)[C@@H](CN(C)S(=O)(=O)c1ccccc1F)O2`, “inactive”.

As for `C[C@H](CO)N1C[C@H](C)[C@H](CN(C)C(=O)c2ccncc2)Oc2cc(C#CC3(O)CCCC3)ccc2S1(=O)=O`, the outcome was inactive. Regarding `O=C(C[C@@H]1CC[C@H](NC(=O)C2CC2)[C@H](CO)O1)NCc1ccccc1Cl`, the molecule was called inactive. The value for `C[C@H](CO)N1C[C@H](C)[C@H](CN(C)C(=O)c2ccccc2)OCCCC[C@H](C)Oc2ccc(NS(C)(=O)=O)cc2C1=O` was “inactive”; that for `CCCC#Cc1ccc2c(c1)O[C@@H](CN(C)CCC)[C@@H](C)CN([C@H](C)CO)S2(=O)=O` was “inactive”; that for `C[C@@H]1CN([C@@H](C)CO)C(=O)c2cc(-c3ccccc3F)cnc2O[C@@H]1CN(C)Cc1cccc(F)c1` was “inactive”. Under `C[C@@H]1CN([C@@H](C)CO)C(=O)Cc2cc(NC(=O)Cc3cn(C)c4ccccc34)ccc2O[C@H]1CN(C)C(=O)NC1CCCCC1` stands “inactive”; under `CNC[C@@H]1Oc2cc(C#CC3CCCC3)ccc2S(=O)(=O)N([C@@H](C)CO)C[C@@H]1C`, “inactive”. The value for `C[C@H](CO)N1C[C@H](C)[C@H](CN(C)C)Oc2ncc(-c3ccncc3)cc2C1=O` was “inactive”. For `CC(C)NC(=O)N(C)C[C@@H]1Oc2c(cccc2N(C)C)C(=O)N([C@@H](C)CO)C[C@H]1C`, the call was active. Under `C[C@H](CO)N1C[C@H](C)[C@@H](CN(C)Cc2cccnc2)Oc2ncc(/C=C/c3ccccc3)cc2C1=O` stands “inactive”; under `CN(C)C(=O)C[C@H]1CC[C@@H](NC(=O)C2CC2)[C@@H](CO)O1`, “inactive”. Turning to `O=C(CN1C(=O)c2ccccc2S1(=O)=O)Nc1ccc(F)c(F)c1`, the molecule was called inactive. The value for `C[C@H]1CN([C@@H](C)CO)S(=O)(=O)c2ccc(C3=CCCCC3)cc2O[C@@H]1CN(C)Cc1ccccc1` was “inactive”.

In the case of `CCn1c(SCC(=O)Nc2cc(Cl)c(Cl)cc2Cl)nnc1-c1ccccc1Cl`, the result was inactive. The value for `CO[C@@H](CN(C)C(=O)c1cnccn1)[C@@H](C)CN([C@@H](C)CO)S(=O)(=O)c1ccc(F)cc1` was “inactive”; that for `COc1ccc(CN(C)C[C@@H]2Oc3ccc(NC(=O)Nc4ccc(OC)cc4)cc3CC(=O)N([C@H](C)CO)C[C@H]2C)cc1` was “inactive”. Under `C[C@@H]1CN([C@H](C)CO)C(=O)c2cc(Br)cnc2O[C@@H]1CN(C)C(=O)C1CC1` stands “inactive”. The value for `COc1ccc(NC(=O)Cc2nc(-c3cc4ccccc4oc3=O)cs2)cc1` was “inactive”; that for `Cc1ccccc1-c1ccc2c(c1)O[C@H](CN(C)C)[C@@H](C)CN([C@H](C)CO)S2(=O)=O` was “inactive”. As to `C[C@@H]1CN([C@@H](C)CO)S(=O)(=O)c2ccc(-c3cccc(C#N)c3)cc2O[C@@H]1CN(C)Cc1cccc(F)c1`, the result was inactive. Under `CC(C)NC(=O)N(C)C[C@H]1Oc2cc(-c3cncnc3)ccc2S(=O)(=O)N([C@@H](C)CO)C[C@H]1C` stands “inactive”.
